Assay results: PubChem BioAssay (NCI)
Values joined by “and” are separate entries in the source; they are usually repeats but may differ in a detail not shown here. Equal values may be shown once. The panel holds about 79,000 compounds, 15% with a hit somewhere; the sample as a whole holds those more often. Unmarked numbers belong to inactive results. Active and inactive are the calls of the source. Cut-off read from the data, not from the text of the source: active = growth inhibition above about 70%; inactive = the rest.

Key:
[1] = NCI Yeast Anticancer Drug Screen. Data for the rad50 strain (AID 155);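 note: 0% = growth of vehicle-only cultures of the same strain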; details: S. cerevisiae rad50 strain growth inhibition, hits give high values; at 50.0 µM unless noted
Summary of the method: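 A DNA repair-deficient yeast mutant serves as the test organism; compound-induced growth inhibition is calculated against vehicle-treated cells.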

[2] = NCI Yeast Anticancer Drug Screen. Data for the mec2-1 strain (AID 157); details: S. cerevisiae mec2-1 strain, hits give high values; at 50.0 µM unless noted
Summary of the method: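 Mutant yeast (mec2-1) grown with compound; growth inhibition relative to vehicle control reported.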

[3] = NCI Yeast Anticancer Drug Screen. Data for the sgs1 mgt1 strain (AID 161);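 note: 0% = growth of cultures given vehicle only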; details: S. cerevisiae sgs1 mgt1 strain, hits give high values; at 50.0 µM unless noted
Summary of the method: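 Growth of a repair-deficient yeast mutant was monitored after compound treatment and expressed as inhibition relative to vehicle-treated cultures.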

[4] = NCI Yeast Anticancer Drug Screen. Data for the cln2 rad14 strain (AID 165);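 note: 0% = growth equal to vehicle treated cultures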; details: S. cerevisiae cln2 rad14 strain, hits give high values; at 50.0 µM unless noted
Summary of the method: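 Readout is yeast growth inhibition versus vehicle-treated controls, using a strain with cln2 and rad14 alterations exposed to compound.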

[5] = NCI Yeast Anticancer Drug Screen. Data for the bub3 strain (AID 167); details: S. cerevisiae bub3 mutant strain, hits give high values; at 50.0 µM unless noted
Summary of the method: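 Inhibition values come from growth of compound-treated mutant yeast normalised to vehicle-treated controls.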

[6] = NCI Yeast Anticancer Drug Screen. Data for the mlh1 rad18 strain (AID 175); details: S. cerevisiae mlh1 rad18 strain growth inhibition, hits give high values; at 50.0 µM unless noted
Summary of the method: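 Genetically defined yeast (DNA repair-deficient) exposed to compounds; growth inhibition determined relative to vehicle.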

| SMILES | growth inhibition [1] | growth inhibition [2] | growth inhibition [3] | growth inhibition [4] | growth inhibition [5] | growth inhibition [6] |
| --- | --- | --- | --- | --- | --- | --- |
| Cc1c(C(=O)CC(=O)C(=O)Nc2ccc(Cl)c(Cl)c2)[n+](=O)c2ccccc2n1[O-] | 12.6% | 16.9% | -16.1% | 34.5% | 19.4% | 20.2% |
| N#C/C(=C\c1cccc2ccccc12)c1ccc(Cl)cc1 | -11.8% | -12.9% | -6.65% | -13.7% | -2.6% | -1.85% |
| O=C(CI)NCc1cn(C2CC(O)C(CO)O2)c(=O)[nH]c1=O (stereo not drawn) | 4.9% | 3.85% | 5.85% | 19.8% | 1.15% | 3.3% |
| O=c1c2ccccc2[nH]c(=S)n1C1CCCC1 | -7.85% | -6.55% | 15.1% | -19.9% | 39.4% | -2.15% |
| C/C(=C\c1ccc(N(C)C)cc1)c1ccncc1 | 63.3% | 38.9% | 68.5% | 34.8% | 86.7% (active) | 48.2% |
| c1ccc2nc(CCC3CCCCN3)ccc2c1 (stereo not drawn) | 7.2% | 7.5% | -9.7% | -14.2% | -2.1% | 17.1% |
| C1COC2SC3=C(SC(=C4SC5=C(SCCS5)S4)S3)SC2O1 (stereo not drawn) | 3.05% | -2.05% | 19.2% | -5.6% | 8.85% | 6.9% |
| O=CC[C@]12CC(=O)OC(C=CC13OCCO3)C2 | 6.55% | -9.4% | -16.7% | 17.6% | 13.4% | 9.05% |
| Cc1ccc(N2C(=O)C3CSCN3C2=O)cc1 (stereo not drawn) | 31.2% | 19.8% | 6.85% | 4.9% | 9% | 6.25% |
| O=C(O)CCCl | -8.95% and -10.8% | 7.65% and -16.2% | 25.1% and -18.3% | -27.1% and -34.2% | -6.1% and -0.9% | 29.3% |
| C[N+](C)(C)CC(O)C[N+](C)(C)C | 12.1% | 6.15% | 3.6% | -42.1% | -3.5% | 22.7% |
| Cc1c2c(c(C)c3c1C(=O)c1cc4c(cc1C3=O)OCO4)OC(C)(C)O2 | 14.3% | 0.35% | 21.4% | 8.95% | 11.6% | 23.1% |
| CC[C@H](CC[C@@H](C)[C@H]1CC[C@H]2[C@@H]3CC=C4C[C@@H](O)CC[C@]4(C)[C@H]3CC[C@]12C)C(C)C | 26.8% and -6.4% | -4.1% and -11.6% | 26.6% and -12.2% | 15.9% and 7.85% | 5.95% and -13.2% | 13.1% and -3.05% |
| CCOC(=O)c1cc2c(-c3ccccc3)c(-c3ccccc3)c(-c3ccccc3)c(-c3ccccc3)n2n1 | 10.2% | 15.2% | 0.25% | 31.9% | -1.45% | -0.4% |
| CC(O[Si](C)(C)C)C1C=CC(C)n2c(=O)n(-c3ccccc3)c(=O)n21 (stereo not drawn) | 4.65% | -26.6% | -34.3% | -7.6% | -55.6% | -18.2% |
| CCOC(=O)c1cnc2sc3ccc4ccccc4c3n2c1=O | 51.9% | 23.4% | 61% | 36.1% | 51.3% | 60.7% |
| Cc1ccc(S(=O)(=O)CC(=O)NC(C)C)cc1 | -3.9% | -17% | 4% | 17.2% | 3.2% | 20.8% |
| Nc1ncnc2c1ncn2C1OC(CSCC(F)(F)F)C(O)C1O (stereo not drawn) | -4.05% | -11.8% | -8.65% | 26.6% | -7.8% | -11.4% |
| NC1(CC(=O)O)CCN(Cc2ccccc2)CC1 | 4.05% | 13% | 3.9% | -7.05% | -1.15% | 2.4% |

| SMILES | growth inhibition [1] | growth inhibition [2] | growth inhibition [3] | growth inhibition [4] | growth inhibition [5] | growth inhibition [6] |
| --- | --- | --- | --- | --- | --- | --- |
| O=C(Oc1ccc(O)cc1)N(c1cccc2ccccc12)c1cccc2ccccc12 | 38% | 18.1% | 40.6% | 22.4% | 66% | 44.2% |
| Cc1cc2cc3c(=O)[nH]c(=O)[nH]c3nc2cc1C | -11.7% | 1.65% | -19% | -8.6% | -27.2% | -0.05% |
| CN(/N=C/c1cccs1)c1ccc(Cl)cc1[N+](=O)[O-] | -29.4% | -8.95% | -13.8% | 0.95% | -7.45% | -1% |
| CN(C)CCCNC(=O)N/N=C/c1ccccc1 | 13.9% | -13.8% | -13.8% | -6.3% | -39.7% | -21.1% |
| C1=C(Nc2ccccc2)C(=Nc2ccccc2)C=C(Nc2ccccc2)C1=Nc1ccccc1 | -17.2% | -4.25% | -3.1% | 7.1% | 1.65% | 5.4% |
| NC(N)=NC(N)=Nc1ccc(S(=O)(=O)O)cc1 | -4.7% | -26.9% | -47% | -22.7% | -29.6% | -11.8% |
| CC(C)c1ccc(/C(C(=O)O)=C(\O)C(=O)O)cc1 | -14.4% | -7.25% | -15.4% | 29.9% | -31.6% | -7.45% |
| c1cncc(C2N3CCCCC3[C@@H]3c4[nH]c5ccccc5c4CCN23)c1 (stereo partly drawn) | -26.6% | -40.5% | -22.8% | -8.25% | -15.1% | -26.9% |
| CCOC(=O)c1ccc2c(c1)C(=O)c1cc([N+](=O)[O-])ccc1-2 | 2.85% | 13.2% | 4.8% | 10.6% | 26.7% | 23.1% |
| O=Cc1ccccc1OCCOc1ccccc1C=O | 8.7% | 1.35% | 10.2% | -24% | 9.4% | 19.1% |
| CCCCN(CCCC)CC(C(=O)Nc1ccc([N+](=O)[O-])cc1[N+](=O)[O-])/C(C)=N\NC(=S)NN (stereo not drawn) | 3.55% | -6.8% | 44.7% | 24.8% | 16.2% | 24.4% |
| Cc1c(Cl)cccc1NC(=O)C(C)NCC(C)C (stereo not drawn) | -4.4% | -0.2% | -6.05% | -11.7% | 14.8% | -19.6% |
| CCCCC/C([O-])=C1/C(=O)N(c2ccccc2)N=C1C.CCCCC/C([O-])=C1/C(=O)N(c2ccccc2)N=C1C.[Cu+2] | 2.1% | 0.75% | -13.7% | -6.1% | -2.75% | 7.75% |
| CCOC(=O)C1(Cc2ccccc2)Cc2cc3c(cc2C1)CCC3 | -23.1% | -50.5% | -23.7% | -3.5% | 2.6% | -2.5% |
| COc1ccc(/C=C/c2ccc(OC)cc2)cc1 | 13.3% | -8.1% | 0.6% | -13.4% | 8.7% | 5.8% |
| C=CCC(Cc1ccccc1)C(N)=O (stereo not drawn) | -21.1% | -51.7% | -14.5% | 10.6% | -22.2% | 14.4% |
| CN(C(=O)CCC1OCCO1)c1cc(N)ccc1OCc1ccccc1 | 15.3% | -0.7% | -7.2% | 4.8% | 19.9% | -18.6% |
| CC1=CC(C)C(C(=O)OCC(C)C)C(C(=O)OCC(C)C)C1 (stereo not drawn) | -13.2% | -6% | -5.1% | 1.45% | 23% | -22.4% |
| Nc1ncnc(N)c1NC(=O)c1ccc2ccccc2c1 | 8.95% | 35.1% | -1.55% | -1.85% | -20.4% | -21.4% |
